Consider 34 compounds from PubChem BioAssay (NCI).

Values joined by “and” are separate entries in the source; they are usually repeats but may differ in a detail not shown here. Equal entries are not always repeated. The panel holds about 83,000 compounds, 20% with a hit somewhere; the sample as a whole holds those more often.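 Treatment: one concentration, 48 hours, 96-well format. Scoring: percent growth, with anything below 10 considered active.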 Active and inactive are the calls of the source.

The test system of one experiment is UO-31 renal. In words: NCI-60 one-dose screen, 48 h (100 = growth as untreated, 0 = no growth, -100 = all killed). The following applies: 10 µM unless noted.
With `C[C@@H]1OCC2(CCN(c3cnc(C(=O)Nc4cc(F)cc5cccnc45)cn3)CC2)[C@@H]1N`, the growth is 41.1% (inactive). Consider `CN1CCN(c2ccc(Nc3nc(NCCCNS(=O)(=O)c4ccccc4)c4sccc4n3)cc2)CC1`, for which the growth was 69.2% (inactive). On the same count and under the same terms, then `CCCCCCNC(=O)Oc1ccc(/C(=C(/C)c2ccc(OC)cc2)c2ccc(OCCN3CCCCCC3)cc2)cc1`, with 6.69% (active); and `O=[N+]([O-])c1ccc(NC(=S)NNC(=S)Nc2ccc(Br)cc2)cc1`, with 70% (inactive). In the case of `C#C[C@]1(O)CC[C@H]2[C@@H]3CC=C4c5sc(N6CCN(C)CC6)nc5CC[C@]4(C)[C@H]3CC[C@@]21C`, the growth is 77.2% (inactive).

For the compound `CN1CCN(Cc2ccc(NC(=O)c3cncc(C#Cc4cnc5ccc(NCCO)nn45)c3)cc2C(F)(F)F)CC1`, the growth was 58.4% (inactive). Still for that read-out and setting: next, `C#CCOc1cccc(/C(N)=N/C(N)=N/c2nc3ccccc3s2)c1`: 91.8% (inactive); `NC(N)=NS(=O)(=O)c1ccc(N=Nc2c(N)nn(-c3ccc([N+](=O)[O-])cc3[N+](=O)[O-])c2N)cc1`: 82.5% (inactive); `N#Cc1c(-c2cccs2)cc(-c2cnccn2)nc1SCC(=O)N/N=C/c1cccs1`: 89.1% (inactive). On the same count and under the same terms, next, `COc1cc(C(=O)c2cc(C(C)=O)c3ccc(C)cn23)cc(OC)c1OC`: 44% (inactive); `Brc1ccc(-c2cc(-c3ccc4c(c3)OCCO4)n[nH]2)s1`: 44.5% (inactive).

For another experiment, the system named is TK-10 renal. The experiment is described as above. The following applies: 10 µM unless noted.
On to `N#Cc1nc(-c2ccccc2)oc1N1CCC(C2(C(F)(F)F)N=N2)CC1`, for which the growth was 116% (inactive).

Turning to `CNC(=O)c1cc(N2CCc3cc(NC(=O)Nc4ccc(N5CCOCC5)c(C(F)(F)F)c4)ccc32)ccn1`, the growth is 80.8% (inactive). The same measure, in the same setting: next, `O=C(CCCCCCNC(=O)C(O)(O)C(F)(F)F)Nc1ccc(Br)cc1`: -2.6% (active); `Cc1csc(/N=C(N)/N=C(\N)c2cccnc2)n1`: 116% (inactive); `C=C1CCc2nc(SCC(=O)O)ccc2N1`: 100% (inactive). On the same count and under the same terms, next, `CCCCOc1ccc(S(=O)(=O)N2CCN(c3nc(C)cc(N4CCOCC4)n3)CC2)cc1`: 33.6% (inactive); `CCn1c2ccc(/C=N/N(C)S(=O)(=O)CCN(C)C)cc2c2cc(/C=N/N(C)S(=O)(=O)CCN(C)C)ccc21`: 142% (inactive). The same measure, in the same setting: next, `NCCNC(=O)c1cccc(COc2ccccc2NC(=O)c2cc(Br)c(Br)[nH]2)c1`: 89% (inactive).

`CNC(=O)Nc1ccc(Nc2cc(-c3ccc(-n4cccn4)cc3)[nH]n2)c(C)c1`: the growth was 138% (inactive).

Take `CCN(CC)c1ccc(/C=N/NC(=O)c2ccc(S(N)(=O)=O)cc2)c(O)c1`: the growth is 37.4% (inactive). The same measure, in the same setting: then `COc1cc(-c2nc(-c3ccccc3)[nH]c2-c2ccnc(NCCCNS(=O)(=O)c3cccc(F)c3)n2)ccc1F`, with 137% (inactive). On the same count and under the same terms, next, `C/C=C/CC(C)C(O)[C@H](NC(=O)[C@@H]1CCCN1C(=O)[C@](C)(CC)NC(=O)CCCCCCCCC)C(=O)N[C@@](C)(CC)C(=O)N[C@@H](CCC(N)=O)C(=O)N[C@H](CCC(N)=O)C(=O)NC(C)(C)C(=O)NC(C)(C)C(=O)N[C@@H](CCC(N)=O)C(=O)N[C@H](CC(C)C)C(=O)N[C@H](CO)CC(C)C` (some centres undefined): 107% (inactive) and -11.3% (active); `O=S(=O)(NCCCNc1nccc(-c2[nH]c(-c3ccccc3)nc2-c2ccc(F)c(O)c2)n1)c1ccc(C(F)(F)F)cc1`: 95.7% (inactive). The same measure, in the same setting: then `N#Cc1c(-c2cccs2)c(C#N)c(=O)n(Cc2nc3ccccc3[nH]2)c1N`, with 152% (inactive). `Cc1ccc2c(n1)C(=O)C(Cl)=C(Nc1ccccc1C(=O)OC(C)(C)C)C2=O`: the growth was -84.6% (active). Same read-out and setting: next, `Brc1cccc(-c2cc(-c3ccc4c(c3)OC=CO4)[nH]n2)c1`: 108% (inactive); `CN1CCN(CCCCCC(=O)Nc2nc(-c3cccc(NS(=O)(=O)c4cccc5c(N(C)C)cccc45)c3)cs2)CC1`: 119% (inactive); `O=C(CSc1nnc(-c2ccc(Cl)cc2)n1-c1ccccc1)Nc1ccc(Cl)cc1`: -6.39% (active).

Regarding `NC1[C@H]2CN(c3cnc(C(=O)Nc4cc(F)cc5cccnc45)cn3)C[C@@H]12` (some centres undefined), the growth is 87.7% (inactive). As to `CC1CCN(CC(=O)Nn2c(COc3ccccc3)nc3ccccc3c2=O)CC1`, the growth was 125% (inactive). The same measure, in the same setting: next, `CCCCSC1=C(Cl)CN(c2ccccc2)C1=O`: 134% (inactive); `CC1=Cc2ccccc2OC12C=Cc1ccccc1O2` (centres undefined): 180% (inactive).

Take `Brc1ccc(-c2cc(-c3ccc4c(c3)OC=CO4)n[nH]2)s1`: the growth is 149% (inactive).
